Experimental data published in PubChem BioAssay AID1159580 (chemical genetic matrix, 2015).
In all, about 5,500 compounds went through this assay and about 2,000 (36%) were called active. Not shown: some 18% with an inconclusive outcome. Cut-off read from the data, not from the text of the source: active = normalized growth mostly below about 0.91 (no sharp cut-off); inconclusive = no clear call, values can overlap the other calls; inactive = mostly above about 0.92. This is one part of the list.

Assay: chemical genetic growth profiling, strain panel (AID 1159580);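 note: tested at 20 µM; growth read once vehicle control cultures reached saturation at 30 °C; 1 = growth at the plate median or of vehicle wells; lower values mean less growth of the strain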
Conditions: growth OD

Measured: normalized growth

Cc1cc(C)nc(NS(=O)(=O)c2ccc(N)cc2)n1
inactive: S. cerevisiae deletion strains, locus YJR066W, strain TOR1, hits give low values 0.929 | S. cerevisiae deletion strains, locus YJR075W, strain HOC1, hits give low values 0.98 | S. cerevisiae deletion strains, locus YKL009W, strain mrt4, hits give low values 0.961 | S. cerevisiae deletion strains, locus YKL068W, hits give low values 0.982 | S. cerevisiae deletion strains, locus YKL085W, strain MDH1 (second series), hits give low values 0.971 | S. cerevisiae deletion strains, locus YKL085W, strain MDH1, hits give low values 0.971 | S. cerevisiae deletion strains, locus YKL160W, strain elf1, hits give low values 1 | S. cerevisiae deletion strains, locus YKL190W, strain CNB1, hits give low values 1 | S. cerevisiae deletion strains, locus YKR001C, strain vps1, hits give low values 0.98 | S. cerevisiae deletion strains, locus YKR026C, strain gcn3, hits give low values 0.985 | S. cerevisiae deletion strains, locus YKR091W, strain srl3, hits give low values 0.958 | S. cerevisiae deletion strains, locus YLL001W, strain dnm1, hits give low values 1.03 | S. cerevisiae deletion strains, locus YLL026W, hits give low values 0.993 | S. cerevisiae deletion strains, locus YLL041C, strain sdh2, hits give low values 0.975 | S. cerevisiae deletion strains, locus YLR027C, strain aat2, hits give low values 0.985 | S. cerevisiae deletion strains, locus YLR039C, strain RIC1, hits give low values 0.981 | S. cerevisiae deletion strains, locus YLR058C, strain SHM2, hits give low values 0.986 | S. cerevisiae deletion strains, locus YLR102C, strain apc9, hits give low values 0.984 | S. cerevisiae deletion strains, locus YLR113W, strain HOG1, hits give low values 0.975 | S. cerevisiae deletion strains, locus YLR221C, strain rsa3, hits give low values 0.958 | S. cerevisiae deletion strains, locus YLR258W, strain gsy2, hits give low values 0.977 | S. cerevisiae deletion strains, locus YLR262C, strain YPT6 (second series), hits give low values 0.972 | S. cerevisiae deletion strains, locus YLR262C, strain YPT6, hits give low values 0.986 | S. cerevisiae deletion strains, locus YLR268W, strain sec22, hits give low values 0.952 | S. cerevisiae deletion strains, locus YLR320W, strain mms22, hits give low values 0.957 | S. cerevisiae deletion strains, locus YLR330W, strain CHS5, hits give low values 0.988 | S. cerevisiae deletion strains, locus YLR342W, strain FKS1 (second series), hits give low values 0.999 | S. cerevisiae deletion strains, locus YLR342W, strain FKS1, hits give low values 0.996 | S. cerevisiae deletion strains, locus YLR357W, strain rsc2, hits give low values 0.975 | S. cerevisiae deletion strains, locus YLR370C, strain arc18, hits give low values 0.984 | S. cerevisiae deletion strains, locus YLR371W, strain rom2, hits give low values 0.961 | S. cerevisiae deletion strains, locus YLR384C, strain iki3, hits give low values 0.985 | S. cerevisiae deletion strains, locus YLR418C, strain cdc73, hits give low values 1.02 | S. cerevisiae deletion strains, locus YML016C, strain PPZ1, hits give low values 0.995 | S. cerevisiae deletion strains, locus YML032C, strain rad52, hits give low values 0.98 | S. cerevisiae deletion strains, locus YML120C, strain ndi1, hits give low values 0.976 | S. cerevisiae deletion strains, locus YML124C, strain tub3, hits give low values 0.981 | S. cerevisiae deletion strains, locus YMR058W, strain fet3, hits give low values 0.986 | S. cerevisiae deletion strains, locus YMR078C, strain ctf18, hits give low values 0.98 | S. cerevisiae deletion strains, locus YMR125W, strain sto1, hits give low values 0.947 | S. cerevisiae deletion strains, locus YMR129W, hits give low values 0.974 | S. cerevisiae deletion strains, locus YMR205C, strain PFK2, hits give low values 0.988 | S. cerevisiae deletion strains, locus YMR223W, strain ubp8, hits give low values 1.02 | S. cerevisiae deletion strains, locus YMR231W, strain pep5, hits give low values 1.02 | S. cerevisiae deletion strains, locus YMR307W, strain GAS1, hits give low values 1.02 | S. cerevisiae deletion strains, locus YNL067W, strain RPL9B, hits give low values 0.996 | S. cerevisiae deletion strains, locus YNL071W, strain lat1, hits give low values 0.973 | S. cerevisiae deletion strains, locus YNL128W, strain TEP1, hits give low values 0.97 | S. cerevisiae deletion strains, locus YNL183C, strain NPR1, hits give low values 0.967 | S. cerevisiae deletion strains, locus YNL209W, strain ssb2, hits give low values 0.975 | S. cerevisiae deletion strains, locus YNL233W, strain BNI4, hits give low values 0.997 | S. cerevisiae deletion strains, locus YNL248C, strain rpa49, hits give low values 0.909 | S. cerevisiae deletion strains, locus YNL250W, strain rad50, hits give low values 0.986 | S. cerevisiae deletion strains, locus YNL271C, strain bni1, hits give low values 0.993 | S. cerevisiae deletion strains, locus YNL298W, strain CLA4, hits give low values 0.963 | S. cerevisiae deletion strains, locus YNL307C, strain MCK1, hits give low values 0.978 | S. cerevisiae deletion strains, locus YNL322C, strain KRE1 (second series), hits give low values 0.971 | S. cerevisiae deletion strains, locus YNL322C, strain KRE1, hits give low values 0.997 | S. cerevisiae deletion strains, locus YNR049C, strain mso1, hits give low values 0.963 | S. cerevisiae deletion strains, locus YNR052C, strain pop2, hits give low values 0.97 | S. cerevisiae deletion strains, locus YOL006C, strain TOP1, hits give low values 1.07 | S. cerevisiae deletion strains, locus YOL012C, strain htz1 1.13 | S. cerevisiae deletion strains, locus YOL147C, strain pex11, hits give low values 0.991 | S. cerevisiae deletion strains, locus YOR001W, strain rrp6, hits give low values 1 | S. cerevisiae deletion strains, locus YOR061W, strain CKA2, hits give low values 1 | S. cerevisiae deletion strains, locus YOR069W, strain VPS5, hits give low values 0.988 | S. cerevisiae deletion strains, locus YOR070C, strain gyp1, hits give low values 0.98 | S. cerevisiae deletion strains, locus YOR080W, strain dia2, hits give low values 0.983 | S. cerevisiae deletion strains, locus YOR083W, strain WHI5, hits give low values 0.983 | S. cerevisiae deletion strains, locus YOR106W, strain vam3, hits give low values 1.02 | S. cerevisiae deletion strains, locus YOR136W, strain idh2, hits give low values 0.996 | S. cerevisiae deletion strains, locus YOR144C, strain elg1, hits give low values 0.991 | S. cerevisiae deletion strains, locus YOR184W, strain ser1, hits give low values 0.979 | S. cerevisiae deletion strains, locus YOR231W, strain MKK1, hits give low values 0.995 | S. cerevisiae deletion strains, locus YOR265W, strain rbl2, hits give low values 0.981 | S. cerevisiae deletion strains, locus YOR270C, strain vph1, hits give low values 0.97 | S. cerevisiae deletion strains, locus YOR290C, strain snf2, hits give low values 0.943 | S. cerevisiae deletion strains, locus YOR316C, strain cot1, hits give low values 0.971 | S. cerevisiae deletion strains, locus YPL051W, strain arl3, hits give low values 0.995 | S. cerevisiae deletion strains, locus YPL078C, strain atp4, hits give low values 0.99 | S. cerevisiae deletion strains, locus YPL106C, strain sse1, hits give low values 0.914 | S. cerevisiae deletion strains, locus YPL240C, strain hsp82, hits give low values 0.979 | S. cerevisiae deletion strains, locus YPL256C, strain CLN2, hits give low values 0.954 | S. cerevisiae deletion strains, locus YPR119W, strain clb2, hits give low values 0.978 | S. cerevisiae deletion strains, locus YPR141C, strain kar3, hits give low values 0.973 | S. cerevisiae deletion strains, locus YPR163C, strain tif3, hits give low values 0.981 | S. cerevisiae deletion strains, locus YPR167C, strain met16, hits give low values 0.971 | S. cerevisiae deletion strains, strain wtn01, hits give low values 0.981 | S. cerevisiae strains, strain wild type, hits give low values 0.995
